# Source: the supplement of paper PMC7530171
# “And” between values parts separate entries of the source, which are not always exact repeats. Equal values may be shown once. Where a name gives a salt, the structure may show the parent alone. ± gives the standard deviation.
# Test system: THP-1
# Test: THP-1 cell loss relative to DMSO control; higher = more host cell loss (toxicity); extreme values may be limits of the assay
# Conditions: 10 µM; 4 days; infection: M. tuberculosis H37Rv
# Description: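 OICR kinase inhibitor library screened in duplicate at 10 uM against M. tuberculosis-infected THP-1 macrophages, 4 days at 37 C. THP-1 cell loss (cytotoxicity or loss of adherence) was quantified from Hoechst-stained nuclei counts by high-content imaging and normalised to the 1% DMSO control; 100 = complete loss of host cells.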
row,SMILES,THP-1 cell loss
1,NC(=O)c1ccc(-c2nc(-c3ccccn3)c(-c3ccc4c(c3)OCO4)[nH]2)cc1,0.126 ± 0.18%
2,NC(=O)Nc1sc(-c2ccc(F)cc2)cc1C(N)=O,76.1 ± 3%
3,Oc1ccc(Nc2nc(-c3ccc(Cl)cc3)cs2)cc1 [2-(p-Hydroxyanilino)-4-(p-chlorophenyl) thiazole],100%
4,Cc1cc(C=C2C(=O)C=CC2=O)cc(C)c1O,1.15 ± 1.6%
5,C[C@@H]1CN(CC(=O)Nc2ccc3c(c2)Cc2cccc(-c4cc(=O)cc(N5CCOCC5)o4)c2S3)C[C@H](C)O1,100%
6,Cn1cnc2c(F)c(Nc3ccc(Br)cc3Cl)c(C(=O)NOCCO)cc21,82.3 ± 9.6%
7,COc1cccc(-c2cc(=O)c3ccccc3o2)c1N,26.7 ± 35%
8,Oc1cccc(-c2nc(N3CCOCC3)c3sccc3n2)c1 [PI3-Kinase a Inhibitor 2],62 ± 6.5%
9,Cc1ccc(S(=O)(=O)Nc2nc3ccccc3nc2Nc2ccc3nsnc3c2)cc1,40.9 ± 5.2%
10,N#Cc1c(-c2ccccc2)cc(-c2cc(Br)ccc2O)[nH]c1=O,8.6 ± 8.9%
11,CCn1c(-c2nonc2N)nc2cnc(Oc3cccc(NC(=O)c4ccc(OCCN5CCOCC5)cc4)c3)cc21,83.5 ± 23%
12,Cc1cn(-c2cc(NC(=O)c3ccc(C)c(Nc4nccc(-c5cccnc5)n4)c3)cc(C(F)(F)F)c2)cn1 [Nilotinib],75.3 ± 35%
13,CCc1nc(-c2cccc(C)c2)c(-c2ccnc(NC(=O)c3ccccc3)c2)s1,23.2 ± 2.1%
14,O=C(Nc1cc(Cl)cc2c1[nH]c1cnccc12)c1cccnc1 [PS1145 dihydrochloride],48.1 ± 24%
15,Cc1ccc(F)c(NC(=O)Nc2ccc(-c3cccc4[nH]nc(N)c34)cc2)c1,84.1 ± 22%
16,CCc1cncnc1N1CCN(Cc2nc3ccc(C(F)(F)F)cc3[nH]2)CC1,92.6 ± 10%
17,CN(C)Cc1cccc(N=C(c2ccccc2)c2c(O)[nH]c3cc(C(=O)N(C)C)ccc23)c1,23.9 ± 0.5%
18,CC#CC(=O)Nc1ccc2ncnc(Nc3cccc(Br)c3)c2c1,89.6 ± 15%
19,CNc1cc2c(Nc3cccc(Br)c3)ncnc2cn1,78.2 ± 5.8%
20,CO[C@@H](C(=O)N1Cc2[nH]nc(NC(=O)c3ccc(N4CCN(C)CC4)cc3)c2C1)c1ccccc1,19.1 ± 3.7%

row,SMILES,THP-1 cell loss
1,CCCS(=O)(=O)Nc1ccc(F)c(C(=O)c2c[nH]c3ncc(-c4ccc(Cl)cc4)cc23)c1F,100%
2,NC(=O)c1ccc2[nH]ccc2c1,50 ± 71%
3,Cc1ccccc1-n1c(Cn2nc(-c3cccc(O)c3)c3c(N)ncnc32)nc2cccc(C)c2c1=O,43.9 ± 23%
4,CN(C)C/C=C/C(=O)Nc1cc2c(Nc3ccc(F)c(Cl)c3)ncnc2cc1O[C@H]1CCOC1,77.6 ± 2.9%
5,CCOc1cc(/C=C(\C#N)C(N)=O)cc(CSc2ccccc2)c1O,10.3 ± 14%
6,N#CC(=C(/N)Sc1ccccc1N)/C(C#N)=C(/N)Sc1ccccc1N,39.2 ± 23%
7,O=C(Nc1nc2ccccc2n1CCN1CCOCC1)c1cccc([N+](=O)[O-])c1 [IRAK-1/4 Inhibitor I],2.5 ± 3.5%
8,Cc1ccccc1C(=O)c1ccc(Nc2ccc(Br)cc2N)cc1Cl,16.5 ± 23%
9,N#CC[C@H](C1CCCC1)n1cc(-c2ncnc3[nH]ccc23)cn1,26.3 ± 7.9%
10,O=C(NC(NC(=S)Nc1ccc(F)c([N+](=O)[O-])c1)C(Cl)(Cl)Cl)C(c1ccccc1)c1ccccc1 (stereo not given),100%
11,C[C@@H](Oc1cc(-n2cnc3ccc(CN4CCN(C)CC4)cc32)sc1C(N)=O)c1ccccc1C(F)(F)F,23.7 ± 4.8%
12,c1cc(OCCN2CCCCC2)cc(-c2n[nH]c3ccc(-c4nnc[nH]4)cc23)c1,3.37 ± 4.8%
13,O=C(NOC[C@H](O)CO)c1ccc(F)c(F)c1Nc1ccc(I)cc1F,100%
14,CN(C)CCCn1cc(C2=C(c3c[nH]c4ccccc34)C(=O)NC2=O)c2ccccc21 [Bisindolylmaleimide I hydrochloride],100%
15,CCN(CC)CCCCN1c2ccccc2Oc2ccc(Cl)cc21 [10-DEBC hydrochloride],29.4 ± 13%
16,O=c1cc(N2CCOCC2)oc2c1ccc1ccccc12,24.4 ± 6.4%
17,Nc1ncnc2n[nH]c(Nc3ccc(F)cc3)c12,24% and 11%
18,COc1cc(SC)ccc1C(=O)N1CCC(Cc2ccccc2)CC1,0.379 ± 0.54%
19,Nc1nccc(Oc2ccc(NC(=O)c3c[nH]cc(-c4ccc(F)cc4)c3=O)cc2F)c1Cl,48.1 ± 23%
20,CO[C@@H]1[C@H](N(C)C(=O)c2ccccc2)C[C@H]2O[C@]1(C)n1c3ccccc3c3c4c(c5c6ccccc6n2c5c31)C(=O)NC4,30.8 ± 4.7%
